# Experiments:
# Conditions in all cases: concentration: 1 μM, replicates: in singlicate; n = 1
# PRKR = system: T1, PRKR
# T1 construct: gene EIF2AK2
# PRKX = system: PRKX
# PRP4 = system: PRP4
# PYK2 = system: T2, PYK2
# T2 construct: gene PTK2B
# QSK = system: QSK
# RAF1 = system: RAF1
# RET = system: RET
# RIOK1 = system: RIOK1
# RIOK2 = system: RIOK2
# RIOK3 = system: RIOK3
# 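Note: KINOMEscan kinase panel screen.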
Structure (SMILES),%Inh (PRKR) [%],%Inh (PRKX) [%],%Inh (PRP4) [%],%Inh (PYK2) [%],%Inh (QSK) [%],%Inh (RAF1) [%],%Inh (RET) [%],%Inh (RIOK1) [%],%Inh (RIOK2) [%],%Inh (RIOK3) [%]
COc1ccc(NC(=O)Nc2ccc(C)c(-c3ccc(C(=O)Nc4ccncc4)cc3)c2)cc1 [GSK1398475],0,10,19,3,0,50,0,31,0,8
Cc1cc(N2CCC(NS(=O)(=O)c3ccc(F)cc3)CC2)nc(Nc2cccc(C#N)c2)n1.O=C(O)C(F)(F)F [GSK1653537],0,0,3,37,9,0,29,45,0,25
Fc1ccc(-c2ncn(CCCNCc3ccccc3)c2-c2ccncc2)cc1,0,0,17,1,1,0,18,0,11,28
O=C(Nc1n[nH]c2nc(-c3ccco3)c(Br)cc12)c1ccc(CN2CCCC2)cc1.O=C(O)[C@H](O)[C@@H](O)C(=O)O [SB-742352],0,0,0,42,0,17,28,0,0,0
COc1ccc(Nc2nccc(N3CCC(NC(=O)Nc4ccc5c(c4)OCO5)C3)n2)cc1 (centres unmarked) [GSK1379745],0,19,23,27,8,22,9,28,5,35

# Source: article PMC5540273 (PLoS ONE, 2017)
